Test results reported in PubChem BioAssay.
Values joined by “and” are separate entries in the source; they are usually repeats but may differ in a detail not shown here. Equal entries are not always repeated. For some assays here: Measured potencies and affinities stand elsewhere. Active and inactive are the calls of the source. Unless noted, the rule behind the calls is not given here.

Assays:
[1] = molecular target: 6-phosphogluconate dehydrogenase, decarboxylating (Homo sapiens) (UniProt P52209); experiment: inhibition of human phosphogluconate dehydrogenase – biochemical, recombinant enzyme, NADPH absorbance, primary screen (AID 1159550;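 active = at least 20% inhibition of 6-phosphogluconate dehydrogenase activity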); details: recombinant 6PGD, NADPH absorbance 341 nm; at 10 µM; stronger effect = higher value
[2] = EMT-state selective cytotoxicity in co-culture – imaging, PC-3E GFP, TEM4-18 mCherry, primary screen (AID 1345086;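 active = compounds killing one labelled cell type while sparing the other, by normalised counts and ratio limits, not self-fluorescent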;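 for all read-outs here: cells exposed to compound for 72 h before imaging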;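 for red/green cell ratio (normalised): normalised mesenchymal count divided by normalised epithelial count so high means epithelial killing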); details: PC-3E GFP / TEM4-18 mCherry co-culture, imaging cell counts, at 1 µM; for red/green cell ratio (normalised): actives lie on both sides
[3] = test system: Aerobactin synthetase IucA (Klebsiella pneumoniae hvKP1); experiment: IucA enzyme inhibition, primary screen, biochemical, Spectrum library (AID 1346200); details: malachite green pyrophosphate, A620, at 8 µM, stronger effect = lower value;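 note: 100% = wells without compound and 0% = wells lacking enzyme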
[4] = viability loss with induced miR-34 in A549 – imaging, A549 dox-inducible miR-34, nuclei and caspase counts, primary screen (AID 1347080;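 active = compounds whose cell count with miR-34 switched on is under 0.7 times the count with it off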); details: A549 miR-34 inducible, Hoechst nuclei count, 48 h
[5] = molecular target: NAD(+) hydrolase SARM1 (Homo sapiens) (UniProt Q6SZW1); experiment: blocking NAD cleavage by SARM1 SAM-TIR – cell lysate, NAD-Glo luminescence (AID 1508614;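 active = compound whose remaining NAD level is above about 45 nM, limit read from the data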;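 note: higher remaining NAD means stronger inhibition of SARM1 NADase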); details: SAM-TIR HEK293T lysate NADase, at 1 µM, stronger effect = higher value
[6] = compounds altering viability of human ES cells (AID 493140); details: human embryonic stem cell survival screen; stronger effect = higher value;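 note: cells exposed to compounds for four days before counting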
[7] = P. berghei load reduction in hepatocytes – cell-based, HepG2, luciferase luminescence, HepG2 viability, primary screen (AID 624349; in the data active = parasite load remaining mostly below about 12%, no sharp cut-off; inactive = mostly above about 10%;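 note: 100% = mean of DMSO negative control wells on the same plate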); details: P. berghei liver stage in HepG2, luciferase luminescence, concentration not given here; parasite load remaining: stronger effect = lower value; viability: measured here: HepG2 viability without parasites
[8] = molecular target: Mitogen-activated protein kinase 7 (Homo sapiens) (UniProt Q13164); experiment: Gal4-ERK5 driven luciferase induction – cell-based, HTS, primary screen (AID 1508626;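 active = luciferase signal above three times the same-plate solvent-only control wells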;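 note: luciferase driven by Gal4-ERK5 fusion binding five Gal4 sites before minimal TATA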); details: HeLa Gal4-ERK5 transactivation, 18 h, at 5 µM, stronger effect = higher value
[9] = blockers of polyQ-driven CASP3 activation – cell-based (AID 1583); details: polyglutamine-induced caspase-3 activation, cell assay; stronger effect = higher value;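 tested at 10 µM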
[10] = yeast 75Q aggregation reduction – 75Q-TubU reporter (AID 1593); details: Yeast 75Q polyglutamine aggregation reporter
[11] = restoration of touch response, mutant HTT neurons – whole organism, C. elegans mechanosensory neurons, N-terminal huntingtin (AID 1599); details: C. elegans polyQ-huntingtin mechanosensory neurons, stronger effect = higher value
[12] = blockers of cytochrome c efflux from mitochondria – biochemical, purified mitochondria (AID 1603); details: stronger effect = lower value;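 note: mouse liver mitochondria challenged with calcium chloride; signal normalized to the plate average as 100%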
[13] = polyglutamine aggregate formation blockers (AID 1604); details: polyglutamine-induced protein aggregation inhibition assay; stronger effect = higher value; tested at 2.5 µM
[14] = glutamate transport activators, MN-1 cells, MN-1 cell line (AID 1612); details: MN-1 motor neuron cells, stronger effect = higher value;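 note: tested at 1 µM final; 0% = mean of DMSO vehicle wells on each plate; positive means more glutamate uptake than control and negative means less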
[15] = GFP-Q80 aggregate reduction, neuronal-like cells, cell-based, NGF-treated PC12, GFPQ80 (AID 1614); details: PC12 NGF-treated GFP-polyQ80 inclusion reduction;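 note: lower means fewer inclusions and 0 means no inclusions at all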
[16] = 75Q-TubH aggregate inhibition, S. cerevisiae, yeast (AID 1616); details: S. cerevisiae 75Q-TubH polyglutamine aggregation suppression; stronger effect = higher value
[17] = measured here: epithelial PC-3E GFP cell survival
[18] = measured here: mesenchymal TEM4-18 mCherry cell survival
[19] = measured here: relative caspase fold change +Dox/-Dox
[20] = measured here: total cells with miR-34 induction, stronger effect = lower value
[21] = measured here: total cells without miR-34 induction

Mitogen-activated protein kinase 7 (Homo sapiens), sequence (Q13164 whole entry, looked up, the tested form may be a part): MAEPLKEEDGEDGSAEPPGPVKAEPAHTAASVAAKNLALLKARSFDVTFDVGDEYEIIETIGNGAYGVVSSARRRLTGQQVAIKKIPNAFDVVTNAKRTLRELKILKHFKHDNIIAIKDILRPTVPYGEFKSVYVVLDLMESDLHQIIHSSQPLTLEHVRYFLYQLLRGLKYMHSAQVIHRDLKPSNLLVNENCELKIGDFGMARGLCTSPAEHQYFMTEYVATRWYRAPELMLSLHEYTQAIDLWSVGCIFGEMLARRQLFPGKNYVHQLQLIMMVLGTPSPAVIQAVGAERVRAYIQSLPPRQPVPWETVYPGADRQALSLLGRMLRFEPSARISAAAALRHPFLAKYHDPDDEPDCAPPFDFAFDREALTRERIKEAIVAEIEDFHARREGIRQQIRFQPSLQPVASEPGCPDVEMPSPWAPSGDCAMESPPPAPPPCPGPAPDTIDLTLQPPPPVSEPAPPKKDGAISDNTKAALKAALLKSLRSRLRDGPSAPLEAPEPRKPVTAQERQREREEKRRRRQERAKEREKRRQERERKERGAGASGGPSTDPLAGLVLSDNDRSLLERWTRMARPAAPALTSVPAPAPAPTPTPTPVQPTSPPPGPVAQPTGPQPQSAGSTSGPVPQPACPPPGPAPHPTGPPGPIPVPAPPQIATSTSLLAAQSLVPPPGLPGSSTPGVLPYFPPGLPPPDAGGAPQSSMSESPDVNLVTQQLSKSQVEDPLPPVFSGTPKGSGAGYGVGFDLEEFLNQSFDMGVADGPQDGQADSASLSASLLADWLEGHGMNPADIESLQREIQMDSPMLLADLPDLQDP
6-phosphogluconate dehydrogenase, decarboxylating (Homo sapiens), sequence (P52209 whole entry, looked up): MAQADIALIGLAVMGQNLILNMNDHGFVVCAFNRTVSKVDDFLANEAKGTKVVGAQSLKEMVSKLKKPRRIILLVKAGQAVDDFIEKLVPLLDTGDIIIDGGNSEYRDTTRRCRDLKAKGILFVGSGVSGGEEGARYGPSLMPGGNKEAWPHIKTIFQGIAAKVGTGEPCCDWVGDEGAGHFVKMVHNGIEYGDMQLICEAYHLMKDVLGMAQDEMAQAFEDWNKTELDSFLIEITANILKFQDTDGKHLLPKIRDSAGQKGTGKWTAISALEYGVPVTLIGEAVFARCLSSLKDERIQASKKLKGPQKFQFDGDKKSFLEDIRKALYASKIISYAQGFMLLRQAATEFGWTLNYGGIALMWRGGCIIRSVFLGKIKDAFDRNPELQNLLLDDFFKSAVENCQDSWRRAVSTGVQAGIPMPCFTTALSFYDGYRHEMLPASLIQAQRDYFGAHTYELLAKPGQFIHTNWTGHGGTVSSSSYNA
NAD(+) hydrolase SARM1 (Homo sapiens), sequence (Q6SZW1 whole entry, looked up): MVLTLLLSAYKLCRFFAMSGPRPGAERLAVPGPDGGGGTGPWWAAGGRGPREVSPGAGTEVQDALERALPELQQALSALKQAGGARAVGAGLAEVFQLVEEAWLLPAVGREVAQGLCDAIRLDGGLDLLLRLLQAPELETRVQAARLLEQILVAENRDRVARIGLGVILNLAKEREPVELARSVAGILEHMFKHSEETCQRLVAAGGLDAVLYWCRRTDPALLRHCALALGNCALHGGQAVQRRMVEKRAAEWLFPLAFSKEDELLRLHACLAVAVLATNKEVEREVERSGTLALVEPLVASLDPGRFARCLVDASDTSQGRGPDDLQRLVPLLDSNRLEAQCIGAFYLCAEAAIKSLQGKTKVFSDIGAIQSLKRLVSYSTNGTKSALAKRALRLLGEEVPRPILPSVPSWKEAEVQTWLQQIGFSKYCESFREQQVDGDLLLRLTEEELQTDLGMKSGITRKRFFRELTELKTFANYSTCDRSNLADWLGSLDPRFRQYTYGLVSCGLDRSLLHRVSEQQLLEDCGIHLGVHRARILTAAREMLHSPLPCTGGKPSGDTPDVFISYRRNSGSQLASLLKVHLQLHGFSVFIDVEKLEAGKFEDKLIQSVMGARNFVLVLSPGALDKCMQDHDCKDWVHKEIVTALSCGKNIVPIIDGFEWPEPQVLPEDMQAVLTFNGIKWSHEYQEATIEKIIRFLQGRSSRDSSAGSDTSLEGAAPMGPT

Question: Which results are given for `CCOP(=S)(OCC)Oc1nc(Cl)c(Cl)cc1Cl`?
Answer: inhibition [1]: -10.3% (inactive); red/green cell ratio (normalised) [2]: 0.91 (inactive); normalised cell number [2, 17]: 0.9; normalised cell number [2, 18]: 0.82; activity remaining [3]: 79.3% (inactive); fold change ([4]; stronger effect = lower value): 0.887 (inactive); fold change [4, 19]: 1.26; cell count [4, 20]: 8030; cell count [4, 21]: 9060; remaining NAD [5]: 10 nM (inactive)

Question: For `N[C@H](CO)Cc1ccccc1`, which inhibition [1] is on record?
Answer: 1.18% (inactive)

Question: What about the red/green cell ratio (normalised) [2] of the same compound?
Answer: 1 (inactive)

Question: What about the normalised cell number [2, 17] of the same compound?
Answer: 1.16

Question: And the normalised cell number [2, 18]?
Answer: 1.17

Question: What about the activity remaining [3] of the same compound?
Answer: 102% (inactive)

Question: Which survival [6] does the source give for `COc1cc2c(cc1OC)C(C)NCC2` (stereo not given) here?
Answer: 7.17 (inactive)

Question: And the parasite load remaining [7]?
Answer: 65.2% (inactive) and 87.3% (inactive)

Question: And the viability [7]?
Answer: 106% and 76.1%

Question: What about the inhibition [1] of the same compound?
Answer: -13.1% (inactive)

Question: What about the red/green cell ratio (normalised) [2] of the same compound?
Answer: 1.03 (inactive)

Question: What about the normalised cell number [2, 17] of the same compound?
Answer: 0.91

Question: What about the normalised cell number [2, 18] of the same compound?
Answer: 0.94

Question: And the activity remaining [3]?
Answer: 101% (inactive)

Question: What about the fold change ([4]; stronger effect = lower value) of the same compound?
Answer: 0.83 (inactive)

Question: And the fold change [4, 19]?
Answer: 1.56

Question: What about the cell count [4, 20] of the same compound?
Answer: 9140

Question: And the cell count [4, 21]?
Answer: 11000

Question: And the luciferase signal [8]?
Answer: 36 AU (inactive)

Question: For `CN[C@@H](C)[C@@H](O)c1ccccc1`, which inhibition [9] is on record?
Answer: 11.2%

Question: And the score [10]?
Answer: 1.57

Question: And the rescue above control [11]?
Answer: -0.65

Question: What about the cytochrome c release ratio [12] of the same compound?
Answer: 0.84

Question: What about the inhibition of aggregation [13] of the same compound?
Answer: 80.3%

Question: What about the glutamate uptake change [14] of the same compound?
Answer: -5.15%

Question: What about the inclusion score [15] of the same compound?
Answer: 2

Question: What about the aggregation suppression score [16] of the same compound?
Answer: 1.15

Question: What about the parasite load remaining [7] of the same compound?
Answer: 106% (inactive) and 61.4% (inactive)

Question: And the viability [7]?
Answer: 73.1% and 87.5%

Question: And the inhibition [1]?
Answer: 2.73% (inactive)

Question: What about the red/green cell ratio (normalised) [2] of the same compound?
Answer: 1.05 (inactive)

Question: What about the normalised cell number [2, 17] of the same compound?
Answer: 1.12

Question: And the normalised cell number [2, 18]?
Answer: 1.18

Question: What about the activity remaining [3] of the same compound?
Answer: 98.2% (inactive)

Question: What about the fold change ([4]; stronger effect = lower value) of the same compound?
Answer: 0.905 (inactive)

Question: And the fold change [4, 19]?
Answer: 3.17

Question: What about the cell count [4, 20] of the same compound?
Answer: 11300

Question: And the cell count [4, 21]?
Answer: 12500

Question: And the luciferase signal [8]?
Answer: 36 AU (inactive)

Question: With `COc1ccc2c3c([nH]c2c1)C(C)=NCC3` as the compound, how does the inhibition [9] read?
Answer: -62.4%

Question: What about the score [10] of the same compound?
Answer: 1.32

Question: And the rescue above control [11]?
Answer: -1.53

Question: And the cytochrome c release ratio [12]?
Answer: 0.94

Question: And the inhibition of aggregation [13]?
Answer: 51%

Question: And the glutamate uptake change [14]?
Answer: 48%

Question: What about the inclusion score [15] of the same compound?
Answer: 2

Question: And the aggregation suppression score [16]?
Answer: 0.883

Question: And the survival [6]?
Answer: 6 (inactive)

Question: What about the parasite load remaining [7] of the same compound?
Answer: 83.9% (inactive) and 28.8% (inactive) and 84.4% (inactive)

Question: And the viability [7]?
Answer: 103% and 71.6% and 83.5%

Question: And the inhibition [1]?
Answer: -10.2% (inactive)

Question: What about the red/green cell ratio (normalised) [2] of the same compound?
Answer: 0.92 (inactive)

Question: What about the normalised cell number [2, 17] of the same compound?
Answer: 1.06

Question: And the normalised cell number [2, 18]?
Answer: 0.98

Question: And the activity remaining [3]?
Answer: 124% (inactive)

Question: And the fold change ([4]; stronger effect = lower value)?
Answer: 0.95 (inactive)

Question: What about the fold change [4, 19] of the same compound?
Answer: 1.3

Question: What about the cell count [4, 20] of the same compound?
Answer: 8720

Question: What about the cell count [4, 21] of the same compound?
Answer: 9180

Question: And the luciferase signal [8]?
Answer: 68 AU (inactive)

Question: For `O=C(O)CCCOc1ccc(Cl)cc1Cl`, which inhibition [1] is on record?
Answer: -17.1% (inactive)

Question: And the red/green cell ratio (normalised) ([2]; counts scaled to control wells, 1 = unselective)?
Answer: 0.77 (inactive)

Question: And the normalised cell number [2, 17]?
Answer: 1.36

Question: And the normalised cell number [2, 18]?
Answer: 1.05

Question: And the activity remaining [3]?
Answer: 103% (inactive)

Question: Which results are given for `CC1=CCCC2C1(C)CCC(C)C2(C)CC/C(C)=C/C[n+]1cn(C)c2c(N)ncnc21` (stereo not given)?
Answer: inhibition [1]: 12% (inactive); red/green cell ratio (normalised) [2]: 0.92 (inactive); normalised cell number [2, 17]: 0.97; normalised cell number [2, 18]: 0.89; activity remaining [3]: 115% (inactive); luciferase signal [8]: 64 AU (inactive)
